# D1 PAM: Potentiators of Human D1 Dopamine Receptor: qHTS; D(1A) dopamine receptor (Homo sapiens), P21728; HEK293 TREx D1 cells, calcium flux, dopamine EC20 potentiation; potentiation, % at 10 µM; 360,000 compounds, 0.036% hits; AID 504651, 2011; in the data active means potentiation above about 30%
# D1 antagonist: Antagonist of Human D 1 Dopamine Receptor: qHTS; D(1A) dopamine receptor (Homo sapiens), P21728; 360,000 compounds, 3.2% hits; HEK293 TREx D1 cells, calcium flux, dopamine EC80; stronger effect = lower value; activity change, negative = inhibition, % at 10 µM; AID 504652, 2011; in the data active means activity change below about -30%
#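 Antagonism measured as reduced calcium response to an EC80 dopamine addition following 180 s compound pre-read; cells were inducible HEK293 Trex D1 plated overnight at 30 C, read kinetically at 1 cycle/sec.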
# D3 antag: qHTS of D3 Dopamine Receptor Antagonist: qHTS | D(3) dopamine receptor (Homo sapiens), P35462 | D3R cells, DiscoveRx beta-arrestin luminescence, antagonist mode; stronger effect = lower value | max response, negative = inhibition, % | 360,000 compounds, 2.5% hits | AID 652054, 2013; in the data active means max response below about -50%
# Target sequence (P35462 whole entry, looked up): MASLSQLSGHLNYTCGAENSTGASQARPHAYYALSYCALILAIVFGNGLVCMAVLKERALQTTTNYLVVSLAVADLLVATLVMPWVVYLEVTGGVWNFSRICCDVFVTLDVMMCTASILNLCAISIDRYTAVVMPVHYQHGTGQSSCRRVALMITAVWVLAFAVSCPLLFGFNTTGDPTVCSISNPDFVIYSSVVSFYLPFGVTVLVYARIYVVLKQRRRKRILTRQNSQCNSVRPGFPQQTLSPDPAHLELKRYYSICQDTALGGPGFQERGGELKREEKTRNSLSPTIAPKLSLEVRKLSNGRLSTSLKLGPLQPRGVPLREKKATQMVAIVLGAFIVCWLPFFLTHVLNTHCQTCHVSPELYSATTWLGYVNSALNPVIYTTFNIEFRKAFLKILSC
#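 Cells plated overnight at 1500 cells/well, then exposed to library compounds with dopamine controls for 90 minutes at 37 degrees C. DiscoveRx reagent added for 30–60 minutes at room temperature; luminescence read, quantitative HTS format.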
# D3 ag: qHTS of D3 Dopamine Receptor Agonist: qHTS | D(3) dopamine receptor (Homo sapiens), P35462 | D3R DiscoveRx beta-arrestin cells, luminescence, 90 min | max activation, % | 410,000 compounds, 0.58% hits | AID 652048, 2013; in the data active means max activation above about 30%
#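 Cells at 1500/well, incubated overnight, then treated with pinned compounds (dopamine as control) for 90 min at 37 degrees C. DiscoveRx reagent added for 30 - 60 minutes at room temperature; luminescence read.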
# D1 agonist: Allosteric Agonists of the Human D1 Dopamine Receptor: qHTS; HEK293 T-REx D1 cells, calcium flux, agonist mode; activation, % at 2 µM; 360,000 compounds, 1% hits; AID 504660, 2011; in the data active means activation above about 30%
#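 Agonism was scored from calcium flux recorded over 180 s (1 read/s) after pintool compound addition, following a 10-cycle baseline. Cells were inducible force-coupled HEK293 TREx D1, plated overnight at 30 C and loaded with no-wash calcium dye.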
# A number is an active result; . = inactive; / = not tested or not shown. This is a sample that favours compounds with a hit; in the whole collection about 6% have one here.
SMILES,D1 PAM,D1 antagonist,D3 antag,D3 ag,D1 agonist
CCOC(=O)C1(Cc2ccccc2C(F)(F)F)CCN(C(C)CSC)CC1 (configuration not stated),.,.,-53.8,.,.
CCOC(=O)c1c(NC(C)=O)c2c3c(sc2n1Cc1ccc(Cl)cc1)CCCC3,.,.,/,.,.
O=S1(=O)N=C(N2CCN(Cc3ccc4c(c3)OCO4)CC2)c2ccccc21,.,.,-80.8,.,.
CCOC(=O)c1[nH]c(C)c(CCC(=O)NCc2ccc(C)cc2)c1C,.,.,/,.,.
O=C(c1ccc(N2CCN(C3CC(=O)N(Cc4cccs4)C3=O)CC2)cc1)c1cccnc1 (configuration not stated),.,.,.,.,.
CC(C)CN1CCC(=O)N([C@H](COc2ccccc2)c2ccccc2)CC1,.,.,-69.9,.,.
COc1ccc(C(C)C)cc1S(=O)(=O)NCCc1c(C)[nH]c2c(Cl)cccc12,.,.,/,.,.
C=C(NC(=O)C(=C)NC(=O)c1csc(C2=N[C@@H]3c4csc(n4)[C@H]4NC(=O)c5csc(n5)[C@H]([C@](C)(O)[C@@H](C)O)NC(=O)[C@H]5CSC(=N5)C(=CC)NC(=O)C([C@@H](C)O)NC(=O)c5csc(n5)[C@]3(CC2)NC(=O)[C@H](C)NC(=O)C(=C)NC(=O)[C@H](C)NC(=O)C([C@@H](C)CC)NC2C=Cc3c([C@H](C)O)cc(nc3C2O)C(=O)O[C@@H]4C)n1)C(N)=O (some centres not stated),/,/,/,.,/
CC(OC(=O)c1cccc(-n2cnnn2)c1)C(=O)Nc1cccc(Cl)c1 (configuration not stated),.,-35.6,.,.,.
COC(=O)c1ccccc1OCCN1CCCCCC1,.,.,-57,.,.
COc1cc2cc(C(=O)N[C@@H](Cc3ccccc3)C(=O)O)n(C)c2c(OC)c1OC,.,.,.,.,.
O=C(c1ccc(CS(=O)c2ccccc2Cl)o1)N1CCN(c2ccccn2)CC1 (configuration not stated),.,-35.7,.,.,.
CC(=O)N1CCc2cc(S(=O)(=O)NC(Cc3ccccc3)C(=O)Nc3cccc(C)c3)ccc21 (configuration not stated),.,-38,/,.,.
Cc1nnc(SCC(=O)N2CCC(Cc3ccccc3)CC2)n(N)c1=O,.,.,-98.5,.,.
COCCn1c(=NC(=O)c2ccc3c(c2)OCCO3)sc2cc(NC(C)=O)ccc21,.,.,/,.,.
COc1cc(C(=O)OCCCN2CCOCC2)ccc1O,.,.,.,.,.
Cc1ccc2c(CC(=O)Nc3ccc(S(=O)(=O)N4CCCCC4)cc3)coc2c1,.,-72.7,/,.,.
O=C(COC(=O)c1cccc(O)c1)NC(=O)Cc1ccccc1,.,.,.,.,33
CCCNC(=O)C(=O)NCCC1=CCCCC1,.,.,.,.,.
CCCCCCCCCCCCN1[C@@H](CC(=O)OC)c2cc(F)ccc2S1(=O)=O,/,/,.,.,/
CN1CCN(C(=O)CCCN2C(=O)/C(=C/c3ccc(Cl)cc3)SC2=S)CC1,.,-61,.,.,.
COc1ccc(CN2CCN(Cc3cccc(Oc4ccccc4)c3)CC2)c(OC)c1OC,.,.,-70.3,.,.
CCOc1ccc(C2CC(=O)N(c3cccc(F)c3)C3=C2C(=O)OC3)cc1 (configuration not stated),.,.,/,.,.
O=C1Cc2cc(NS(=O)(=O)c3ccc([N+](=O)[O-])cc3)cc3c2N1CCC3,.,-32,.,.,.
Cc1cccc(Nc2c(-c3ccsc3)nc3nc(C)cc(C)n23)c1,.,.,/,.,.
SMILES,D1 PAM,D1 antagonist,D3 antag,D3 ag,D1 agonist
Cc1sc2ncn(CC(=O)NCCCOC(C)C)c(=O)c2c1S(=O)(=O)N1CCN(c2ncccn2)CC1,.,-64,.,.,.
O=C(Nc1ccc(Cl)c(C(F)(F)F)c1)C1CCCN(S(=O)(=O)c2cccc3cccnc23)C1 (configuration not stated),.,.,/,.,.
CCn1c(C(=O)N2CCC(C(=O)N3CCN(c4cc(C)ccc4C)CC3)CC2)cc2sccc21,.,-36,/,.,.
COc1ccc(C(=O)C2CCCN(Cc3c(O)cccc3OC)C2)cc1OC (configuration not stated),.,.,.,.,.
Cc1cc(Cl)ccc1OCC(=O)N(Cc1cccs1)C1CCS(=O)(=O)C1 (configuration not stated),.,.,.,.,.
COc1cccc(C2=CC(c3ccc(C)cc3)n3ncnc3N2)c1 (configuration not stated),.,.,/,/,.
